The test system of one assay is Plasmodium falciparum. Put plainly: GSK_TCMDC: Inhibition of Plasmodium falciparum 3D7 in whole red blood cells, using parasite LDH activity as an index of growth. Test compounds present at 2uM. Type of assay: functional.
The term Inhibition denotes the drop in the measured response relative to a control, in per cent. Higher therefore signals a response far below the control. `COc1ccc(NC(=O)CCNc2cc(C)nc(NCc3cccc(C)c3)n2)cc1.O=C(O)C(F)(F)F` displayed an Inhibition of 100%.
`COc1cc(Br)c(S(=O)(=O)n2cc(CN3CCC(N)CC3)c3cc(Cl)ccc32)cc1OC.O=C(O)C(F)(F)F`: the Inhibition was 99%.
The compound `CCCc1ccccc1OCC(O)CN(C1CCCC1)C1CCCC1.Cl` (stereo not given) had an Inhibition of 97%.
`O=C(CCCCCNC(=O)c1ccc(O)c(-c2ccc(Cl)c(Cl)c2)c1)NCc1cccc2ccccc12` registered an Inhibition of 99%.
Same read-out and setting: under `CC(C)Cc1cn(-c2nc(C(=N)N)cs2)c2cc(Cl)ccc12` stands 100%; under `O=C(Nc1cccc(-c2ccc(-c3nc4cc(F)ccc4[nH]3)cc2)c1)c1ccoc1`, 85%.
Take `CC(=O)O.CCc1cc2c(cc1CC)CC(NC[C@@H](O)c1ccc(O)c3[nH]c(=O)ccc13)C2`: the Inhibition amounted to 100%.
As to `CN(C)c1cc(NC(=O)Nc2ccccc2)c2ccccc2n1`, the Inhibition turned out to be 100%.
`COC(=O)CNC(c1ccccc1)c1cc(Br)ccc1NC(=O)c1ccccc1Br` (stereo not given): the Inhibition was determined as 99%.
On to `O=C(COc1ccccc1Cl)N1CCc2cc3nccc(N4CCN5CCC[C@H]5C4)c3cc21`, for which the Inhibition was found to be 91%.
`O=C(/C=C/c1ccc(Cl)c(Cl)c1)NCCCCCN1CCC(c2c[nH]c3ccc(O)cc23)CC1`: the Inhibition was 100%.
Consider `COc1ccc(CC2(c3ccc(F)cc3)N=C(N)N(CCCc3ccc4c(c3)OCO4)C2=O)cc1.O=C(O)C(F)(F)F` (stereo not given), for which the Inhibition was 98%.
`Cc1cc(-c2cccc(CNC3CCN(C)CC3)c2)ccc1S(=O)(=O)NC1CCC1.O=C(O)C(F)(F)F` came in with an Inhibition of 100%.
For `O=C(O)C(F)(F)F.O=C1OC(c2ccccc2)(c2ccccc2)CN1CC1CCN(Cc2ccc(O)c(Cl)c2)CC1`, the Inhibition was 98%.
Same read-out and setting: under `Cc1ccc(C(=O)Nc2ccc(C)c(OC3CCN(CCC(C)C)C3)c2)cc1.O=C(O)C(F)(F)F` (stereo not given) stands 99%; under `CCOc1cc(Cc2cnc(N)nc2N)cc(OCC)c1-n1cccc1` [EPIROPRIM], 98%.
On to `CC1CCN(C(=O)C(Cc2c[nH]c3ccccc23)NS(=O)(=O)c2ccc(Cl)cc2)CC1` (stereo not given), for which the Inhibition was found to be 100%.
Compound `COc1ccc(Nc2nccc(N3CCC(NC(=O)c4cccc(C#N)c4)C3)n2)cc1` (stereo not given) showed an Inhibition of 92%.
`NC1=NC(c2ccccc2)(c2ccccc2)C(=O)N1C1CCCCC1.O=CO` had an Inhibition of 100%.
Compound `Cc1cc(=NN=CC=Cc2ccccc2)c2cc(F)ccc2[nH]1` showed an Inhibition of 100%.
Same read-out and setting: under `Cc1cc(NCCC(=O)NCCc2ccccc2)nc(NCCc2ccc(F)cc2)n1.O=C(O)C(F)(F)F` stands 92%.
`COc1cc(NC(=O)/C=C/c2ccccc2Cl)cc(OCCN2CCC(O)(c3ccccc3)CC2)c1.O=C(O)C(=O)O` returned an Inhibition of 100%.
The same measure, in the same setting: the value for `Cl.O=C(Nc1ccc(C(=O)Nc2cccc(C3=NCCN3)c2)cc1)Nc1ccc(C2=NCCN2)cc1` was 96%; that for `O=C(N[C@H]1CCN(Cc2ccc(OCCCN3CCCCC3)cc2)C1)c1ccc(Cl)c(Cl)c1` was 100%.
The compound `Cn1cnc2nc(NCCc3ccccc3)nc(NCc3cccc4ccccc34)c21` had an Inhibition of 95%.
Same read-out and setting: the value for `NCc1cccc(-c2ccc(CNC3CCN(Cc4ccccc4)CC3)cc2)c1.O=C(O)C(F)(F)F` was 95%.
For `CCCN1CCN(Cc2ccc(-c3ccc(-c4nc5ccccc5[nH]4)s3)cc2)CC1`, the Inhibition was determined as 100%.
Compound `FC(F)(F)c1cccc(Nc2nc3ccccc3nc2Nc2cccc(C(F)(F)F)c2)c1` had an Inhibition of 100%.
`Cc1ccc(NC(=O)c2ccc(CN3CCCN(CC4CCCCC4)CC3)cc2)cc1.O=C(O)C(F)(F)F` gave an Inhibition of 93%.
With `CC(C)COc1ccc(Cl)cc1Cc1ccc(-c2nc3ccc(F)cc3[nH]2)o1`, the Inhibition turned out to be 97%.
`CCN(CC)/C(=N/C(=N)NCc1cccc(Cl)c1)NCCCCCCN/C(=N\C(=N)NCc1cccc(Cl)c1)N(CC)CC` showed an Inhibition of 99%.
In the case of `Cn1c(-c2ccccc2)cc2c3c(=O)cc(C(F)(F)F)[nH]c3ccc21`, the Inhibition was 95%.
The compound `CN(C)C(=O)CN1CCN(c2ncnc(N3CCc4c([nH]c5ccccc45)[C@@H]3c3ccc4c(c3)CCO4)n2)CC1` came in with an Inhibition of 99%.
For the compound `Cl.Nc1c2ccccc2nc2cc([N+](=O)[O-])ccc12`, the Inhibition was determined as 98%.
On the same count and under the same terms, the value for `Cc1cc(NC(=O)Nc2ccc3ncccc3c2)c2ccccc2n1` was 93%; that for `Cc1ccc(NC(=O)NC2CCN(CCCCCNC(=O)/C=C/c3ccc(Cl)c(Cl)c3)CC2)cc1` was 100%; that for `COc1ccc(C2CC(c3cccs3)=NN2C(=O)c2ccccc2)cc1OC` (stereo not given) was 99%.
The compound `COc1cc2nc(N3CCC(NC(=O)c4cccc(N(C)C)c4)CC3)nc(N)c2cc1OC.O=C(O)/C=C\C(=O)O` came in with an Inhibition of 98%.
On the same count and under the same terms, under `COc1ccc(-c2cccc(NC(=O)c3cccc(C#N)c3)c2)cc1CNC(C)C.O=C(O)C(F)(F)F` stands 100%.
Same read-out and setting: under `COc1ccc(-c2ccc(NC(=O)c3ccc(C#N)cc3)cc2)cc1CN(C)CCN(C)C.O=C(O)C(F)(F)F` stands 96%.

A further assay has as its system Plasmodium falciparum. The assay is described as follows: GSK_TCMDC: Inhibition of Plasmodium falciparum Dd2 in whole red blood cells, using parasite LDH activity as an index of growth. Test compounds present at 2uM. Type of assay: functional.
With `COc1ccc(NC(=O)CCNc2cc(C)nc(NCc3cccc(C)c3)n2)cc1.O=C(O)C(F)(F)F`, the Inhibition is on record as 25%.
Turning to `COc1cc(Br)c(S(=O)(=O)n2cc(CN3CCC(N)CC3)c3cc(Cl)ccc32)cc1OC.O=C(O)C(F)(F)F`, the Inhibition came out at 32%.
The same measure, in the same setting: the value for `CCCc1ccccc1OCC(O)CN(C1CCCC1)C1CCCC1.Cl` (stereo not given) was 97%.
`O=C(CCCCCNC(=O)c1ccc(O)c(-c2ccc(Cl)c(Cl)c2)c1)NCc1cccc2ccccc12` yielded an Inhibition of 15%.
On to `CC(C)Cc1cn(-c2nc(C(=N)N)cs2)c2cc(Cl)ccc12`, for which the Inhibition came out at 98%.
On to `O=C(Nc1cccc(-c2ccc(-c3nc4cc(F)ccc4[nH]3)cc2)c1)c1ccoc1`, for which the Inhibition was determined as 6%.
For the compound `CC(=O)O.CCc1cc2c(cc1CC)CC(NC[C@@H](O)c1ccc(O)c3[nH]c(=O)ccc13)C2`, the Inhibition is 9%.
On the same count and under the same terms, under `CN(C)c1cc(NC(=O)Nc2ccccc2)c2ccccc2n1` stands 98%.
Regarding `COC(=O)CNC(c1ccccc1)c1cc(Br)ccc1NC(=O)c1ccccc1Br` (stereo not given), the Inhibition worked out at 77%.
On the same count and under the same terms, the value for `O=C(COc1ccccc1Cl)N1CCc2cc3nccc(N4CCN5CCC[C@H]5C4)c3cc21` was 99%; that for `O=C(/C=C/c1ccc(Cl)c(Cl)c1)NCCCCCN1CCC(c2c[nH]c3ccc(O)cc23)CC1` was 0%; that for `COc1ccc(CC2(c3ccc(F)cc3)N=C(N)N(CCCc3ccc4c(c3)OCO4)C2=O)cc1.O=C(O)C(F)(F)F` (stereo not given) was 97%.
The compound `Cc1cc(-c2cccc(CNC3CCN(C)CC3)c2)ccc1S(=O)(=O)NC1CCC1.O=C(O)C(F)(F)F` returned an Inhibition of 96%.
Compound `O=C(O)C(F)(F)F.O=C1OC(c2ccccc2)(c2ccccc2)CN1CC1CCN(Cc2ccc(O)c(Cl)c2)CC1` returned an Inhibition of 90%.
In the case of `Cc1ccc(C(=O)Nc2ccc(C)c(OC3CCN(CCC(C)C)C3)c2)cc1.O=C(O)C(F)(F)F` (stereo not given), the Inhibition came out at 53%.
`CCOc1cc(Cc2cnc(N)nc2N)cc(OCC)c1-n1cccc1` [EPIROPRIM] showed an Inhibition of 0%.
For `CC1CCN(C(=O)C(Cc2c[nH]c3ccccc23)NS(=O)(=O)c2ccc(Cl)cc2)CC1` (stereo not given), the Inhibition came out at 99%.
In turn, `COc1ccc(Nc2nccc(N3CCC(NC(=O)c4cccc(C#N)c4)C3)n2)cc1` (stereo not given) gave an Inhibition of 93%.
The compound `NC1=NC(c2ccccc2)(c2ccccc2)C(=O)N1C1CCCCC1.O=CO` gave an Inhibition of 87%.
Take `Cc1cc(=NN=CC=Cc2ccccc2)c2cc(F)ccc2[nH]1`: the Inhibition was 36%.
`Cc1cc(NCCC(=O)NCCc2ccccc2)nc(NCCc2ccc(F)cc2)n1.O=C(O)C(F)(F)F` gave an Inhibition of 7%.
On the same count and under the same terms, the value for `COc1cc(NC(=O)/C=C/c2ccccc2Cl)cc(OCCN2CCC(O)(c3ccccc3)CC2)c1.O=C(O)C(=O)O` was 46%; that for `Cl.O=C(Nc1ccc(C(=O)Nc2cccc(C3=NCCN3)c2)cc1)Nc1ccc(C2=NCCN2)cc1` was 98%; that for `O=C(N[C@H]1CCN(Cc2ccc(OCCCN3CCCCC3)cc2)C1)c1ccc(Cl)c(Cl)c1` was 36%.
For the compound `Cn1cnc2nc(NCCc3ccccc3)nc(NCc3cccc4ccccc34)c21`, the Inhibition came out at 98%.
As to `NCc1cccc(-c2ccc(CNC3CCN(Cc4ccccc4)CC3)cc2)c1.O=C(O)C(F)(F)F`, the Inhibition turned out to be 3%.
Compound `CCCN1CCN(Cc2ccc(-c3ccc(-c4nc5ccccc5[nH]4)s3)cc2)CC1` yielded an Inhibition of 93%.
The same measure, in the same setting: under `FC(F)(F)c1cccc(Nc2nc3ccccc3nc2Nc2cccc(C(F)(F)F)c2)c1` stands 100%; under `Cc1ccc(NC(=O)c2ccc(CN3CCCN(CC4CCCCC4)CC3)cc2)cc1.O=C(O)C(F)(F)F`, 42%.
In the case of `CC(C)COc1ccc(Cl)cc1Cc1ccc(-c2nc3ccc(F)cc3[nH]2)o1`, the Inhibition worked out at 49%.
Consider `CCN(CC)/C(=N/C(=N)NCc1cccc(Cl)c1)NCCCCCCN/C(=N\C(=N)NCc1cccc(Cl)c1)N(CC)CC`, for which the Inhibition was 99%.
The same measure, in the same setting: the value for `Cn1c(-c2ccccc2)cc2c3c(=O)cc(C(F)(F)F)[nH]c3ccc21` was 49%; that for `CN(C)C(=O)CN1CCN(c2ncnc(N3CCc4c([nH]c5ccccc45)[C@@H]3c3ccc4c(c3)CCO4)n2)CC1` was 98%.
The same measure, in the same setting: the value for `Cl.Nc1c2ccccc2nc2cc([N+](=O)[O-])ccc12` was 26%.
`Cc1cc(NC(=O)Nc2ccc3ncccc3c2)c2ccccc2n1` gave an Inhibition of 27%.
In the case of `Cc1ccc(NC(=O)NC2CCN(CCCCCNC(=O)/C=C/c3ccc(Cl)c(Cl)c3)CC2)cc1`, the Inhibition worked out at 19%.
For `COc1ccc(C2CC(c3cccs3)=NN2C(=O)c2ccccc2)cc1OC` (stereo not given), the Inhibition is recorded as 83%.
`COc1cc2nc(N3CCC(NC(=O)c4cccc(N(C)C)c4)CC3)nc(N)c2cc1OC.O=C(O)/C=C\C(=O)O` came in with an Inhibition of 0%.
For the compound `COc1ccc(-c2cccc(NC(=O)c3cccc(C#N)c3)c2)cc1CNC(C)C.O=C(O)C(F)(F)F`, the Inhibition is given as 51%.
In the case of `COc1ccc(-c2ccc(NC(=O)c3ccc(C#N)cc3)cc2)cc1CN(C)CCN(C)C.O=C(O)C(F)(F)F`, the Inhibition was determined as 58%.

The record behind these values is ChEMBL document CHEMBL1157539, “Thousands of chemical starting points for antimalarial lead identification” (Nature, 2010).
